# TRHR ag = qHTS for Small Molecule Agonists and Allosteric Enhancers of Human TRH Receptor: Primary Screen for Agonists; TRHR cells, calcium flux fluo-8, FDSS agonist mode; activation, % at 2 µM; hit rate 0.18% among 360,000
# Target sequence (P34981 whole entry, looked up): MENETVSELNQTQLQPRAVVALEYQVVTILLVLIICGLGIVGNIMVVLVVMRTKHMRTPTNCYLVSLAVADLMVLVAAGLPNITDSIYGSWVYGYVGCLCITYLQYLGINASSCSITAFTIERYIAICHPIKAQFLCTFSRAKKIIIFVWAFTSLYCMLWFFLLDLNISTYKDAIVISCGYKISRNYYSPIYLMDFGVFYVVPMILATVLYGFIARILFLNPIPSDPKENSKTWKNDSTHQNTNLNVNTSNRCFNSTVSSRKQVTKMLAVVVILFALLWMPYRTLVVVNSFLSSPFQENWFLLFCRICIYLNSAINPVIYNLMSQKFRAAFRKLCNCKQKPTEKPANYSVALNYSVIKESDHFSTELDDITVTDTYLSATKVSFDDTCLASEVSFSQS
#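 TRHR-expressing cells loaded with fluo-8 calcium dye; 23 nL library compound pin-transferred, kinetic FDSS fluorescence (Ex 480/Em 530) recorded about 180 s for agonist-induced calcium release, before a 10 nM TRH EC20 addition for potentiator mode.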
# TRHR PAM = qHTS for Small Molecule Agonists and Allosteric Enhancers of Human TRH Receptor: Primary Screen for Enhancers; Thyrotropin-releasing hormone receptor (Homo sapiens), P34981; TRHR cells, fluo-8 calcium fluorescence, EC20 TRH enhancement; enhancement, % at 2 µM; hit rate 0.66% among 360,000; AID 493056, 2011; in the data active means enhancement above about 30%
#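 TRHR-expressing cells loaded with fluo-8 calcium dye were read kinetically (ex 480/em 530) during compound addition, then stimulated with an EC20 of TRH (10 nM final). Enhancement of the Gq-mediated intracellular calcium response was scored.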
# D1 PAM = Potentiators of Human D1 Dopamine Receptor: qHTS; D(1A) dopamine receptor (Homo sapiens), P21728; HEK293 TREx D1 cells, calcium flux, dopamine EC20 potentiation; potentiation, % at 10 µM; hit rate 0.036% among 360,000; AID 504651, 2011; in the data active means potentiation above about 30%
# D1 antagonist = Antagonist of Human D 1 Dopamine Receptor: qHTS | D(1A) dopamine receptor (Homo sapiens), P21728 | HEK293 TREx D1 cells, calcium flux, dopamine EC80; active compounds read low | activity change, negative = inhibition, % at 10 µM | hit rate 3.2% among 360,000 | AID 504652, 2011; in the data active means activity change below about -30%
#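 Kinetic fluorescence of a calcium dye serves as the read-out. D1-expressing Hek293 Trex cells, induced overnight at 30 C, are exposed to compound for 180 s before an EC80 dopamine addition, then read 180 s further.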
# D1 agonist = Allosteric Agonists of the Human D1 Dopamine Receptor: qHTS | HEK293 T-REx D1 cells, calcium flux, agonist mode | AID 504660, 2011 | hit rate 1% among 360,000 | activation, % at 2 µM
#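 Inducible HEK293 T-REx D1 cells, force-coupled to calcium signalling, were plated at 4000 cells/well with tetracycline and held overnight at 30 C. After no-wash calcium dye loading, compound-evoked calcium rise over 180 s flagged agonists.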
# Numbers stand for hits; i = inactive; nt = not tested or not shown; ! = not active in a repeat. Only some compounds are listed: those with a hit (about 4.7% of all), similar ones and a draw of the others. Unless noted, no stated cut-off is given here; in the data, active means activation above about 30%; inactive means the rest.
SMILES,TRHR ag,TRHR PAM,D1 PAM,D1 antagonist,D1 agonist
COc1cc(CC(=O)Nc2ccc(Cl)c(C(F)(F)F)c2)cc(OC)c1OC,i,i,i,-35,i
CCOC(=O)C(NC(C)=O)C(=O)Nc1ccc(C(C)C)cc1 (stereo not given),i,38.8,i,i,i
COc1cccc(NC(=O)/C(C#N)=C/c2ccc(-c3ccc(C)cc3)o2)c1,33.6,i,i,i,110.1
Brc1ccccc1OCCCN1CCCCCC1,i,i,i,-60,i
Cc1c(O)c2c3c(cccc3c1O)C(=O)N(c1ccccc1)C2=O,i,i,i,i,53.3
CC(=O)c1ccc(N2CCN(c3ncnc4c3nc3n4CCCC3)CC2)cc1,i,i,i,i,i
COc1ccc(CNc2ncc(-c3ccccc3)n2C)c2ccccc12,i,i,i,i,i
CNCCC=C1c2ccccc2CCc2ccccc21,i,i,i,-78.8,i
CCn1cc2nc(SCc3cc(C)ccc3C)n(Cc3ccc(Cl)cc3)c(=O)c2n1,i,i,i,i,i
O=C(Nc1ccccc1)N(Cc1cccs1)c1ccc(F)cc1,i,i,i,i,i
COc1ccc(C(=O)c2cn(CC(=O)Nc3ccc4c(c3)OCO4)c3ccc(OC)cc3c2=O)cc1,i,i,i,i,i
O=C(NCCS(=O)(=O)N1CCN(c2ccccc2F)CC1)C1CC(=O)N(c2ccccc2)C1 (stereo not given),i,i,i,i,115!
COc1ccc(NS(=O)(=O)c2cc(NC(=O)c3cccs3)ccc2N2CCOCC2)cc1,i,i,i,i,i
COc1cccc(/C=c2\s/c(=C/C(=O)c3ccc(C)cc3)[nH]c2=O)c1OC,i,i,i,i,i
O=[N+]([O-])c1ccc(N/N=C/c2ccc(O)c(O)c2O)c(S(=O)(=O)N2CCOCC2)c1,i,i,i,i,i
O=C(NCCS(=O)(=O)c1ccc(Br)cc1)c1ccc(Cl)cc1Cl,i,i,i,-39.1,i
CCCOc1ccc(C2C(=O)N(C3CCC(C)CC3)CC(=O)N2Cc2cccc(OC)c2)cc1OC (stereo not given),i,i,i,i,i
CCOC(=O)c1ccc(N=C2SC(C(=O)Nc3ccccc3)CC(=O)N2C)cc1 (stereo not given),i,i,i,i,i
Cc1cc(C)c(S(=O)(=O)Nc2ccc(C(N)=O)cc2)c(C)c1,i,i,i,-43,i
COc1ccc(N2CCN(c3ncnc4c3nc3n4CCCCC3)CC2)cc1,i,i,i,-35.1,i
Cc1cc(NC(=O)Nc2ccc(Cl)c(Cl)c2)n(-c2ccccc2)n1,i,i,i,-44.3,i
CCN(CCO)C(=O)C(c1ccccc1)c1ccccc1,i,i,i,-58.6,i
CCC(C)c1ccc(NC(=S)NC2CCN(Cc3ccccc3)CC2)cc1 (stereo not given),i,i,i,i,i
CC(=O)N1CCc2cc(S(=O)(=O)NC(Cc3ccccc3)C(=O)NCc3ccccc3Cl)ccc21 (stereo not given),i,i,i,i,i
O=C(NC1=NCCS1)c1cccc(S(=O)(=O)N2CCc3ccccc32)c1,i,i,i,i,i
COc1ccccc1CNC(=O)c1cc(-c2ccccc2)n(Cc2cc(C)no2)n1,i,i,i,i,i
Cc1ccc(Nc2nnc(-c3ccc(C)c(S(=O)(=O)N4CCN(C)CC4)c3)c3ccccc23)cc1,i,i,i,i,i
COc1cc(/C=C2/C(=N)N3N=C(C(C)C)SC3=NC2=O)ccc1OS(=O)(=O)c1ccccc1,i,i,i,-31,i
Cc1cccc(N2C(=O)c3cccc4c(N)ccc(c34)C2=O)c1,131.6,i,i,i,575.6
COc1ccc(NC(=O)CC2C(=O)N(c3ccc(C)cc3)C(=O)N2CCc2ccccc2)cc1 (stereo not given),i,i,i,-37,i
